# The source made the active and inactive calls. Rule for the calls: active = hit-call score of the fitted dose curve at least 0.9, where 1 is the maximum; inactive = score below 0.9.
# Legend:
# Settings in all cases: mRNA level, 48 h; actives raise or lower the signal
# [1] = read-out: Cytochrome P450 (CYP24A1), CYP24A1 (gene 1591); experiment: LTEA_HepaRG_CYP24A1: Life Technologies and Expression Analysis (LTEA) Assay for Cytochrome P450 (CYP24A1) using HepaRG (AID 2283478)
# In short: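 qRT-PCR read-out: CYP24A1 transcript levels normalized to three housekeeping genes, bidirectional curve fits against 0.5% DMSO baseline. Human HepaRG cells treated 48 h with chemicals at eight concentrations from 100 uM in half-log steps.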
# [2] = read-out: Cytochrome P450 (CYP1A2), CYP1A2 (gene 1544); experiment: LTEA_HepaRG_CYP1A2: Life Technologies and Expression Analysis (LTEA) Assay for Cytochrome P450 (CYP1A2) using HepaRG (AID 2283479)
# In short: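 HepaRG, 48 h exposure, top 100 uM, half-log 8-pt, 0.5% DMSO vehicle, duplicates. Readout: TaqMan qRT-PCR of CYP1A2 mRNA, housekeeping-normalized (ACTB/GAPDH/POLR2A). Gain/loss fit relative to DMSO baseline.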
# [3] = read-out: cysteine-aspartic acid protease (CASP8), CASP8 (gene 841); experiment: LTEA_HepaRG_CASP8: Life Technologies and Expression Analysis (LTEA) Assay for cysteine-aspartic acid protease (CASP8) using HepaRG (AID 2283480)
# In short: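 Differentiated HepaRG cells in serum-free induction medium, 48 h exposure, eight-point half-log series from 100 uM in 0.5% DMSO, duplicates. CASP8 mRNA by qRT-PCR, normalized to ACTB, GAPDH, POLR2A; bidirectional fit versus DMSO.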
# [4] = read-out: Cytochrome P450 (CYP2B6), CYP2B6 (gene 1555); experiment: LTEA_HepaRG_CYP2B6: Life Technologies and Expression Analysis (LTEA) Assay for Cytochrome P450 (CYP2B6) using HepaRG (AID 2283481)
# In short: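 Read-out is CYP2B6 mRNA by TaqMan qRT-PCR, normalized to three housekeeping genes and fitted bidirectionally against 0.5% DMSO baseline. Human HepaRG cells received test chemicals for 48 h, top concentration 100 uM, half-log dilutions.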
# [5] = read-out: Cytochrome P450 2C19 (Homo sapiens) (UniProt P33261); experiment: LTEA_HepaRG_CYP2C19: Life Technologies and Expression Analysis (LTEA) Assay for CYP2C19 using HepaRG (AID 2283482)
# In short: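 HepaRG, 48 h chemical exposure, 8-pt half-log series from 100 uM in 0.5% DMSO, duplicates. Readout: CYP2C19 mRNA by TaqMan qRT-PCR, housekeeping-normalized. Bidirectional fit vs DMSO baseline; phenobarbital 1mM as induction control.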
# [6] = read-out: CYP2C8 (gene 1558); experiment: LTEA_HepaRG_CYP2C8: Life Technologies and Expression Analysis (LTEA) Assay for CYP2C8 using HepaRG (AID 2283483)
# In short: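 Differentiated HepaRG cells in serum-free induction medium exposed 48 h in duplicate to 8 half-log concentrations from 100 uM in 0.5% DMSO. CYP2C8 mRNA by qRT-PCR normalized to ACTB, GAPDH, POLR2A; bidirectional fit versus DMSO.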
# [7] = read-out: CYP2C9 (gene 1559); experiment: LTEA_HepaRG_CYP2C9: Life Technologies and Expression Analysis (LTEA) Assay for CYP2C9 using HepaRG (AID 2283484)
# In short: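 Differentiated human HepaRG cells in serum-free induction medium were exposed 48 h to chemicals in 8-point half-log series from 100 uM (0.5% DMSO), in duplicate. CYP2C9 mRNA was measured by qRT-PCR, normalized to ACTB/GAPDH/POLR2A, with bidirectional fitting versus DMSO.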
# [8] = read-out: CYP2E1 (gene 1571); experiment: LTEA_HepaRG_CYP2E1: Life Technologies and Expression Analysis (LTEA) Assay for CYP2E1 using HepaRG (AID 2283485)
# In short: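 Differentiated HepaRG cells were treated in duplicate for 48 h with chemicals in 0.5% DMSO, from 100 uM downward in half-log dilutions. RNA was then analysed by qRT-PCR for CYP2E1 induction or loss.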
# [9] = read-out: CYP4A11 (gene 1579); experiment: LTEA_HepaRG_CYP4A11: Life Technologies and Expression Analysis (LTEA) Assay for CYP4A11 using HepaRG (AID 2283486)
# In short: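 CYP4A11 transcript levels were quantified by TaqMan qRT-PCR after HepaRG human liver cells were treated for 48 hours with test chemicals (top 100 uM, half-log dilutions, 0.5% DMSO). Gain or loss of signal was fitted relative to DMSO.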
# [10] = read-out: Cytochrome P450 3A4 (Homo sapiens) (UniProt P08684); experiment: LTEA_HepaRG_CYP3A4: Life Technologies and Expression Analysis (LTEA) Assay for CYP3A4 using HepaRG (AID 2283487)
# In short: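 In a human hepatic line (HepaRG), duplicate wells were treated 48 h with up to 100 uM chemical in half-log dilutions. Endpoint: CYP3A4 mRNA induction or loss relative to 0.5% DMSO vehicle, by qRT-PCR.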
# [11] = read-out: Pro-epidermal growth factor (Homo sapiens) (UniProt P01133); experiment: LTEA_HepaRG_EGF: Life Technologies and Expression Analysis (LTEA) Assay for Epidermal growth factor (EGF) using HepaRG (AID 2283489)
# In short: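 qRT-PCR readout of EGF transcript after 48 h chemical exposure of HepaRG cells; eight concentrations from 100 uM down in half-log steps, duplicate wells, 0.5% DMSO vehicle. Bidirectional curve fitting against DMSO baseline.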
# [12] = read-out: Early growth response protein 1 (EGR1) transcription factor, EGR1 (gene 1958); experiment: LTEA_HepaRG_EGR1: Life Technologies and Expression Analysis (LTEA) Assay for Early growth response protein 1 (EGR1) transcription factor using HepaRG (AID 2283490)
# In short: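 Differentiated HepaRG cells in serum-free induction medium exposed 48 hours, duplicate, to 8 half-log concentrations up to 100 uM in 0.5% DMSO. EGR1 mRNA measured by TaqMan qRT-PCR, normalized to ACTB, GAPDH, POLR2A; bidirectional fit versus DMSO.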
# [13] = read-out: Ezrin (EZR), EZR (gene 7430); experiment: LTEA_HepaRG_EZR: Life Technologies and Expression Analysis (LTEA) Assay for Ezrin (EZR) using HepaRG (AID 2283491)
# In short: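 Gain or loss of EZR mRNA is scored relative to 0.5% DMSO in human HepaRG cultures treated 48 h with test chemicals in duplicate, eight half-log concentrations from 100 uM.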
# [14] = read-out: CYP3A5 (gene 1577); experiment: LTEA_HepaRG_CYP3A5: Life Technologies and Expression Analysis (LTEA) Assay for CYP3A5 using HepaRG (AID 2283493)
# In short: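 mRNA induction or loss of CYP3A5 assessed in HepaRG after 48 h dosing, 100 uM top concentration, duplicate wells; TaqMan qRT-PCR with ACTB, GAPDH, POLR2A normalization; 0.5% DMSO as negative control.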
# [15] = read-out: Fatty Acid-Binding Protein 1 (FABP1), FABP1 (gene 2168); experiment: LTEA_HepaRG_FABP1: Life Technologies and Expression Analysis (LTEA) Assay for Fatty Acid-Binding Protein 1 (FABP1) using HepaRG (AID 2283494)
# In short: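 Differentiated human HepaRG cells exposed 48 h in serum-free induction medium to eight half-log concentrations up to 100 uM (0.5% DMSO), duplicate. FABP1 mRNA by qRT-PCR, normalised to ACTB, GAPDH, POLR2A; bidirectional fitting against DMSO.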
# [16] = read-out: Cytochrome P450 4A22 (Homo sapiens) (UniProt Q5TCH4); experiment: LTEA_HepaRG_CYP4A22: Life Technologies and Expression Analysis (LTEA) Assay for Cytochrome P450 4A22 (CYP4A22) using HepaRG (AID 2283495)
# In short: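 HepaRG, 48 h post-plating -> serum-free induction medium; dosed 48 h, duplicate, 8 conc. (100 uM top, half-log), 0.5% DMSO. Readout: CYP4A22 mRNA by qRT-PCR, ACTB/GAPDH/POLR2A normalization; gain/loss fit relative to DMSO.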
# [17] = read-out: Cytochrome P450 7A1 (Homo sapiens) (UniProt P22680); experiment: LTEA_HepaRG_CYP7A1: Life Technologies and Expression Analysis (LTEA) Assay for Cytochrome P450 7A1 (CYP7A1) using HepaRG (AID 2283496)
# In short: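 Gene expression endpoint in human HepaRG liver cells treated for 48 h with test chemicals (up to 100 uM, 0.5% DMSO). Values come from bidirectional concentration-response fitting versus DMSO.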
# [18] = read-out: Glutathione S-Transferase (GSTA2), GSTA2 (gene 2939); experiment: LTEA_HepaRG_GSTA2: Life Technologies and Expression Analysis (LTEA) Assay for Glutathione S-Transferase (GSTA2) using HepaRG (AID 2283497)
# In short: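 Differentiated human HepaRG cells were exposed in duplicate for 48 h in serum-free induction medium, 8 points from 100 uM top in half-log steps, 0.5% DMSO. GSTA2 mRNA was measured by TaqMan qRT-PCR, normalized to ACTB, GAPDH and POLR2A; bidirectional fit versus DMSO.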
# [19] = read-out: DNA damage-inducible transcript 3 (DDIT3), DDIT3 (gene 1649); experiment: LTEA_HepaRG_DDIT3: Life Technologies and Expression Analysis (LTEA) Assay for DNA damage-inducible transcript 3 (DDIT3) using HepaRG (AID 2283488)
# In short: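 Changes in DDIT3 transcript, in either direction relative to 0.5% DMSO vehicle, were quantified by TaqMan qRT-PCR after 48 h chemical exposure of HepaRG cells at 8 concentrations, maximum 100 uM.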
# [20] = read-out: Cytochrome P450 3A7 (Homo sapiens) (UniProt P24462); experiment: LTEA_HepaRG_CYP3A7: Life Technologies and Expression Analysis (LTEA) Assay for CYP3A7 using HepaRG (AID 2283492)
# In short: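 CYP3A7 transcript levels were read by TaqMan qRT-PCR on Fluidigm arrays after 48 h chemical exposure of human HepaRG cells, with housekeeping-gene normalisation. Eight half-log concentrations up to 100 uM in 0.5% DMSO were tested in duplicate.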
# Cytochrome P450 2C19 (Homo sapiens), sequence (P33261 whole entry, looked up): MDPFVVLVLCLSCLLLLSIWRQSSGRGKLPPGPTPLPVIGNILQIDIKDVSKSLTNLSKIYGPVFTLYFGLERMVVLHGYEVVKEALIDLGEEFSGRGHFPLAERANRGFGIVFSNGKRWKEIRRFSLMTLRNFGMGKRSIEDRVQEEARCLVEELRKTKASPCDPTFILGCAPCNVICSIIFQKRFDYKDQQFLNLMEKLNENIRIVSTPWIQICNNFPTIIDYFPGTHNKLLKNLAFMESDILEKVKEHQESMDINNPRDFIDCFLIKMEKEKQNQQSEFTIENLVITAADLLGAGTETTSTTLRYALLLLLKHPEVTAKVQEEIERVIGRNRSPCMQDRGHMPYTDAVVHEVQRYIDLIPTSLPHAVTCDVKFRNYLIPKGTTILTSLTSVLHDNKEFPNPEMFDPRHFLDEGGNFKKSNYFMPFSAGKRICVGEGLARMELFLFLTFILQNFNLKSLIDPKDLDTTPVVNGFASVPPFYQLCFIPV
# Cytochrome P450 3A4 (Homo sapiens), sequence (P08684 whole entry, looked up): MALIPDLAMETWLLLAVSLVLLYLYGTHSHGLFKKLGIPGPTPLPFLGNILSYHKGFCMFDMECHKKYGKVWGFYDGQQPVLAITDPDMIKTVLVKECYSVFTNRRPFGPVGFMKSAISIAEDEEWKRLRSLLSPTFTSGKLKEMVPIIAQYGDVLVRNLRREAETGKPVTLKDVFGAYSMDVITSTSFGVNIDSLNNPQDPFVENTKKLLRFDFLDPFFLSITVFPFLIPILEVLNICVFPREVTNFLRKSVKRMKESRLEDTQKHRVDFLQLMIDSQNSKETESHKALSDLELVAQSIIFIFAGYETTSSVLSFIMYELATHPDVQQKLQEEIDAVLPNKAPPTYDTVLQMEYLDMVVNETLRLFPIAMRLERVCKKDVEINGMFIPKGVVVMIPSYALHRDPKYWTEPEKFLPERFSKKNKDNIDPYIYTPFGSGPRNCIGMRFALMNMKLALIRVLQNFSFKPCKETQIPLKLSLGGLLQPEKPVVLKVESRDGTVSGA
# Cytochrome P450 3A7 (Homo sapiens), sequence (P24462 whole entry, looked up): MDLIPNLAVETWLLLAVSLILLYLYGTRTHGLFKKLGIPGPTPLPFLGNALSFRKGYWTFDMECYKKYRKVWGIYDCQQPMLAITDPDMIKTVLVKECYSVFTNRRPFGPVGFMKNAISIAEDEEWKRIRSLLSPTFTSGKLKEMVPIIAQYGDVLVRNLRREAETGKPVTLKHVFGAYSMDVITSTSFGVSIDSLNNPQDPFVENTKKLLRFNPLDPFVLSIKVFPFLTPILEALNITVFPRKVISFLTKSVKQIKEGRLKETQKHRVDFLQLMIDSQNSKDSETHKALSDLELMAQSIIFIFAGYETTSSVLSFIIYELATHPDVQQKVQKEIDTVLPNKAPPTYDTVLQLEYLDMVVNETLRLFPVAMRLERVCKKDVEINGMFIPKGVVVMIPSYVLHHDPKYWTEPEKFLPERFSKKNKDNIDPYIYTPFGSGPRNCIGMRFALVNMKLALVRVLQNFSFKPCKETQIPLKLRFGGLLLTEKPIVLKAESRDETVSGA
structure (smiles),measurement,setting,value
c1ccc2c(c1)ccc1ccccc12,outcome,[1],inactive
same,outcome,[2],inactive
same,outcome,[3],inactive
same,AC50,[4],5.8 µM (active)
same,AC50,[5],15.4 µM (active)
same,AC50,[6],12.7 µM (active)
same,AC50,[7],6.12 µM (active)
same,AC50,[8],10.1 µM (active)
same,outcome,[9],inactive
same,AC50,[10],7.1 µM (active)
same,outcome,[11],inactive
same,outcome,[12],inactive
same,outcome,[13],inactive
same,outcome,[14],inactive
same,outcome,[15],inactive
same,outcome,[16],inactive
same,outcome,[17],inactive
same,outcome,[18],inactive
O=c1c(-c2ccc(O)cc2)coc2cc(O)ccc12,outcome,[1],inactive
same,outcome,[2],inactive
same,outcome,[3],inactive
same,outcome,[4],inactive
same,outcome,[5],inactive
same,outcome,[6],inactive
same,outcome,[7],inactive
same,outcome,[8],inactive
same,outcome,[9],inactive
same,outcome,[10],inactive
same,outcome,[11],inactive
same,outcome,[12],inactive
same,outcome,[13],inactive
same,outcome,[14],inactive
same,outcome,[15],inactive
same,outcome,[17],inactive
same,outcome,[18],inactive
CC#C[C@]1(O)CC[C@H]2[C@@H]3CCC4=CC(=O)CCC4=C3[C@@H](c3ccc(N(C)C)cc3)C[C@@]21C,outcome,[1],inactive
same,AC50,[2],26.4 µM (active)
same,AC50,[3],27.6 µM (active)
same,AC50,[4],34 µM (active)
same,AC50,[5],33 µM (active)
same,AC50,[6],28 µM (active)
same,AC50,[7],50 µM (active)
same,AC50,[8],19.6 µM (active)
same,AC50,[9],23.9 µM (active)
same,AC50,[11],4.48 µM (active)
same,AC50,[12],8.69 µM (active)
same,AC50,[13],50 µM (active)
same,outcome,[14],inactive
same,AC50,[15],35.1 µM (active)
same,AC50,[17],43.6 µM (active)
O=C(OCCOCCOC(=O)c1ccccc1)c1ccccc1,outcome,[1],inactive
same,AC50,[2],68.9 µM (active)
same,outcome,[3],inactive
same,outcome,[4],inactive
same,outcome,[5],inactive
same,outcome,[6],inactive
same,outcome,[7],inactive
same,outcome,[8],inactive
same,outcome,[9],inactive
same,outcome,[10],inactive
same,outcome,[19],inactive
same,outcome,[11],inactive
same,outcome,[12],inactive
same,outcome,[13],inactive
same,outcome,[14],inactive
same,outcome,[15],inactive
same,outcome,[17],inactive
same,outcome,[18],inactive
CCCCCCCCCCCCCCCS(=O)(=O)Oc1ccccc1,outcome,[1],inactive
same,AC50,[2],5.56 µM (active)
same,outcome,[3],inactive
same,AC50,[4],3.1 µM (active)
same,AC50,[5],8.59 µM (active)
same,AC50,[6],7.61 µM (active)
same,outcome,[7],inactive
same,AC50,[8],14.1 µM (active)
same,outcome,[9],inactive
same,AC50,[10],9.56 µM (active)
same,outcome,[11],inactive
same,outcome,[12],inactive
same,outcome,[13],inactive
same,AC50,[20],8.39 µM (active)
same,outcome,[14],inactive
same,outcome,[15],inactive
same,outcome,[16],inactive
same,outcome,[17],inactive
CCc1ccc(CCOc2ccc(CC3SC(=O)NC3=O)cc2)nc1 (stereo not drawn),outcome,[1],inactive
same,AC50,[2],31.6 µM (active)
same,outcome,[3],inactive
same,AC50,[4],92.5 µM (active)
same,AC50,[6],88.4 µM (active)
same,AC50,[7],77.6 µM (active)
same,AC50,[8],48.5 µM (active)
same,AC50,[9],85.9 µM (active)
same,outcome,[11],inactive
same,AC50,[12],15.1 µM (active)
same,AC50,[13],15.9 µM (active)
same,outcome,[14],inactive
same,AC50,[15],88.3 µM (active)
same,AC50,[17],68.5 µM (active)
same,AC50,[18],78.1 µM (active)
CC[C@H](c1ccc(O)cc1)[C@@H](CC)c1ccc(O)cc1,AC50,[1],83.4 µM (active)
same,outcome,[2],inactive
same,outcome,[3],inactive
same,AC50,[4],79.4 µM (active)
same,AC50,[5],80.3 µM (active)
same,outcome,[6],inactive
same,outcome,[7],inactive
same,AC50,[8],87.9 µM (active)
same,AC50,[9],76.7 µM (active)
same,outcome,[19],inactive
same,outcome,[11],inactive
same,AC50,[12],78.7 µM (active)
same,AC50,[13],88.4 µM (active)
same,AC50,[14],70.3 µM (active)
same,AC50,[15],80.7 µM (active)
same,outcome,[16],inactive
same,AC50,[17],78.8 µM (active)

# From PubChem BioAssay (EPA / NIEHS)
